# From PubChem BioAssay (Tox21)
# Inconclusive results are not listed. A call without a number means that no potency is given here. Calls of active or inactive are those of the source. Unless noted, the call rests on the fitted dose curve; in most records, active means well fitted curve in the direction sought with a large enough effect in the repeat runs; inconclusive means weak or mixed curves; inactive means no such curve, though single readings can be large; an effect the other way counts as inactive or inconclusive.
# How the values were obtained:
# [1] = biological target: Acetylcholinesterase (Homo sapiens) (UniProt P22303); assay: Acetylcholinesterase (AChE) small molecule antagonists: enzyme-based qHTS assay (AID 1347397; calls by dose curve; further: nearly all actives have a fitted effect of over 55% in size); details: Potency: AChE enzyme activity inhibition
# Outline: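 Human recombinant acetylcholinesterase; substrate acetylthiocholine; thiocholine quantified with DTNB (colorimetric). Compound preincubation 30 min RT; reaction 10 min RT.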
# [2] = biological target: Acetylcholinesterase (Homo sapiens) (UniProt P22303); assay: Acetylcholinesterase (AChE) small molecule antagonists: fluorescence cell-based qHTS assay (AID 1347398; calls by dose curve; further: nearly all actives have a fitted effect of over 50% in size); details: Potency: AChE activity
# Outline: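 Thiocholine generated from acetylthiocholine by SH-SY5Y cell AChE is detected with Thiolite Green (Ex/Em 490/520 nm) after 40 min at room temperature, following 30 min compound pretreatment at 37 C.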
# [3] = biological target: Acetylcholinesterase (Homo sapiens) (UniProt P22303); assay: Acetylcholinesterase (AChE) small molecule antagonists: enzyme-based qHTS assay with human liver microsomes (AID 1347399; calls by dose curve; further: nearly all actives have a fitted effect of over 60% in size); details: Potency: qHTS inhibition
# Outline: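 Recombinant human AChE (50 mU/mL in the enzyme mix) and human liver microsomes (0.25 mg/mL final) were preincubated with compound and NADPH (0.25 mg/mL final) for 30 min at 37 C. Acetylthiocholine/DTNB was then added; thiocholine was read colorimetrically after 10 min at room temperature.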
# [4] = biological target: Cytochrome P450 2D6 (Homo sapiens) (UniProt P10635); assay: Cytochrome P450 Family 2 Subfamily D Member 6 (CYP2D6) small molecule antagonists: luciferase reporter qHTS assay (AID 1671196); further: nearly all actives have a fitted effect of over 50% in size; further: potency means the concentration at half of the fitted maximal effect
# Outline: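 Cell-free P450-Glo system: CYP2D6 with proluciferin substrate was pre-incubated with compound for 10 min, then reacted with NADPH regeneration for 1 h at room temperature. Luciferin product was detected after 20 min, and data were reported as relative luminescence units.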
# [5] = biological target: Cytochrome P450 2C9 (Homo sapiens) (UniProt P11712); assay: Cytochrome P450 Family 2 Subfamily C Member 9 (CYP2C9) small molecule antagonists: luciferase reporter qHTS assay (AID 1671198); further: nearly all actives have a fitted effect of over 50% in size; further: potency means the concentration at half of the fitted maximal effect
# Outline: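 CYP2C9 activity was measured with a P450-Glo proluciferin substrate. Enzyme–substrate mix was held with compound for 10 min at room temperature, then NADPH regeneration solution was added for 1 h at 37C. Luciferin product was read as luminescence.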
# [6] = biological target: Cytochrome P450 1A2 (Homo sapiens) (UniProt P05177); assay: Cytochrome P450 Family 1 Subfamily A Member 2 (CYP1A2) small molecule antagonists: luciferase reporter qHTS assay (AID 1671199); further: nearly all actives have a fitted effect of over 50% in size; further: potency means the concentration at half of the fitted maximal effect
# Outline: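 P450-Glo CYP1A2 enzyme–proluciferin substrate mix with compound 10 min at room temperature, then NADPH regeneration 1 h at room temperature. Luciferin detection reagent added, luminescence read after 20 min; furafylline positive control.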
# [7] = biological target: Voltage-gated inwardly rectifying potassium channel KCNH2 (Homo sapiens) (UniProt Q12809); assay: Human Ether-a-go-go-Related Gene (hERG) channel small molecule antagonists: fluorescence cell-based qHTS assay (AID 1671200); further: nearly all actives have a fitted effect of over 50% in size; further: potency means the concentration at half of the fitted maximal effect
# Outline: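 First, 1000 cells per well are seeded and cultured overnight at 37 C. Next, FluxOR II dye is loaded for 1 h at room temperature, protected from light. After 10 more minutes, stimulus is added and fluorescence is read.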
# [8] = biological target: Cytochrome P450 3A4 (Homo sapiens) (UniProt P08684); assay: Cytochrome P450 Family 3 Subfamily A Member 4 (CYP3A4) small molecule antagonists: luciferase reporter qHTS assay (AID 1671201); further: nearly all actives have a fitted effect of over 50% in size; further: potency means the concentration at half of the fitted maximal effect
# Outline: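 Enzyme and proluciferin substrate are mixed with test chemicals for 10 min, then NADPH regeneration system drives turnover for 1 h at room temperature. A detection reagent halts the reaction; luminescence after 20 min gives relative activity.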
# [9] = biological target: Cytochrome P450 2C19 (Homo sapiens) (UniProt P33261); assay: Cytochrome P450 Family 2 Subfamily C Member 19 (CYP2C19) small molecule antagonists: luciferase reporter qHTS assay (AID 1671197); further: nearly all actives have a fitted effect of over 65% in size; further: potency means the concentration at half of the fitted maximal effect
# Outline: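 Inhibition of CYP2C19 was scored from loss of luminescence in a P450-Glo proluciferin substrate assay, NADPH-started and run 1 h at 37C, with ketoconazole as positive control.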
# Cytochrome P450 2C19 (Homo sapiens), sequence (P33261 whole entry, looked up): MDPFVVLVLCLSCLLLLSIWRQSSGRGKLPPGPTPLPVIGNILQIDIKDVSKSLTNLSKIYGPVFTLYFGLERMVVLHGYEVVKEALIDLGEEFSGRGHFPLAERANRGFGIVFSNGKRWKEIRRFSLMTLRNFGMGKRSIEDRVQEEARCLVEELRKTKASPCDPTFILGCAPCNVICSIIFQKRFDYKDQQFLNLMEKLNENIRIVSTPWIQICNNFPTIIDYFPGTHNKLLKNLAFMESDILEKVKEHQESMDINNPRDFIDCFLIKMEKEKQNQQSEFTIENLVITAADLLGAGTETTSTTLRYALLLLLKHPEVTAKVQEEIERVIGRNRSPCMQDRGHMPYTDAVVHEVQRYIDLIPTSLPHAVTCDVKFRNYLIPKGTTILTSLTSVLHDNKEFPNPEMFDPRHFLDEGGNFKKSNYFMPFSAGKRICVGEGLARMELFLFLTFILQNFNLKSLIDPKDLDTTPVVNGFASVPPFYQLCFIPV
# Cytochrome P450 2C9 (Homo sapiens), sequence (P11712 whole entry, looked up): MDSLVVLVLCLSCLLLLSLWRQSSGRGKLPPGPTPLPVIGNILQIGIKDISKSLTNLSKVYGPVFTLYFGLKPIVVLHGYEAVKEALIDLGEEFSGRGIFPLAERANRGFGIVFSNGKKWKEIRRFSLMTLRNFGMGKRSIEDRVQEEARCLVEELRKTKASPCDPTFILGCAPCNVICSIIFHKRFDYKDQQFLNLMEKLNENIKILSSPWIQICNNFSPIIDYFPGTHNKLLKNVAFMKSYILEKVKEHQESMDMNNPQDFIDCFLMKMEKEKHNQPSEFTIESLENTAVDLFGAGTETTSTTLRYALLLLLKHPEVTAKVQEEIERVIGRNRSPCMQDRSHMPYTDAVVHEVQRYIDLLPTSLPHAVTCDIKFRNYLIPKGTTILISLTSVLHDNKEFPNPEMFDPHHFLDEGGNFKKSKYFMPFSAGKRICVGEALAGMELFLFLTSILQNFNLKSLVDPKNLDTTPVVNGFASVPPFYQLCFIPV
# Cytochrome P450 2D6 (Homo sapiens), sequence (P10635 whole entry, looked up): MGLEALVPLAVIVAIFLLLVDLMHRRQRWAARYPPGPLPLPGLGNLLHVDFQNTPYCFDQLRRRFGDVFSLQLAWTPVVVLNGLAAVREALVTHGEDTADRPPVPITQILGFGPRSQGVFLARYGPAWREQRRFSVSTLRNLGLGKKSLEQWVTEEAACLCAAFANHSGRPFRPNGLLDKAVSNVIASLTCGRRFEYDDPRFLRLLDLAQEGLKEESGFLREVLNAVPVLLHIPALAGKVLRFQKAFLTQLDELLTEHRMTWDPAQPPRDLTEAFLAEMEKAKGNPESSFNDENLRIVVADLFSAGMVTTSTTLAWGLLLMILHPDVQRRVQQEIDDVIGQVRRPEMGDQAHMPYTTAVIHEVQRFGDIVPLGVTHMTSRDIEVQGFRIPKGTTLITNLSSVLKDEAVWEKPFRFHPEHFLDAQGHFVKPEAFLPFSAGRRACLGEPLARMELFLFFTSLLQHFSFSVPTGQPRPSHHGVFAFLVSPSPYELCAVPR
# Cytochrome P450 1A2 (Homo sapiens), sequence (P05177 whole entry, looked up): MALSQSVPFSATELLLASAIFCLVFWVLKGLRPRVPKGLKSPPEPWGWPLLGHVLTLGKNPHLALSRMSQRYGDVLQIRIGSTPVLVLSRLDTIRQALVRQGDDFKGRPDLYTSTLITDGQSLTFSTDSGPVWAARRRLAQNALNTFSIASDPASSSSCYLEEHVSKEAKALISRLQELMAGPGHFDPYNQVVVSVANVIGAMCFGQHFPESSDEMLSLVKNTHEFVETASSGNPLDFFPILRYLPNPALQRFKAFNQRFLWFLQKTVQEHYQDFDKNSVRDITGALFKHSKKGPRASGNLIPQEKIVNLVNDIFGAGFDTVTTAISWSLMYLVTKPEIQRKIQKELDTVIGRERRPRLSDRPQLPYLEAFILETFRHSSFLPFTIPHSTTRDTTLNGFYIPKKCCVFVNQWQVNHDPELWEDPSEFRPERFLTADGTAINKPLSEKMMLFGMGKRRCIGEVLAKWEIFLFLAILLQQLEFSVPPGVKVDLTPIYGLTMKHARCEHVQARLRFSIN
# Cytochrome P450 3A4 (Homo sapiens), sequence (P08684 whole entry, looked up): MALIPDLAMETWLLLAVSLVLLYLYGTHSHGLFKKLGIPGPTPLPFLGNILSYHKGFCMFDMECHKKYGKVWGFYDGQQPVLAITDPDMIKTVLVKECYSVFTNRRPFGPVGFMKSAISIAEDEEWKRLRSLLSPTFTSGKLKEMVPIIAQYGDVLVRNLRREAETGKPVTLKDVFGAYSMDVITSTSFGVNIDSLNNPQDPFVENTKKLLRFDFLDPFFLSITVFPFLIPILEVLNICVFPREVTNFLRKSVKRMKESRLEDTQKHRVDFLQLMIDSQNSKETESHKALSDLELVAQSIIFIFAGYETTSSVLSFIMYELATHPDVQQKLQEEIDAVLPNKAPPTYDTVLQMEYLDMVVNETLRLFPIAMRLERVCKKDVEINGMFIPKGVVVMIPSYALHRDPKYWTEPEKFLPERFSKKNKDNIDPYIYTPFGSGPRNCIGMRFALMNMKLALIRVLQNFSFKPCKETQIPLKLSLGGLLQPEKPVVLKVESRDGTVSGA
# Voltage-gated inwardly rectifying potassium channel KCNH2 (Homo sapiens), sequence (Q12809 whole entry, looked up): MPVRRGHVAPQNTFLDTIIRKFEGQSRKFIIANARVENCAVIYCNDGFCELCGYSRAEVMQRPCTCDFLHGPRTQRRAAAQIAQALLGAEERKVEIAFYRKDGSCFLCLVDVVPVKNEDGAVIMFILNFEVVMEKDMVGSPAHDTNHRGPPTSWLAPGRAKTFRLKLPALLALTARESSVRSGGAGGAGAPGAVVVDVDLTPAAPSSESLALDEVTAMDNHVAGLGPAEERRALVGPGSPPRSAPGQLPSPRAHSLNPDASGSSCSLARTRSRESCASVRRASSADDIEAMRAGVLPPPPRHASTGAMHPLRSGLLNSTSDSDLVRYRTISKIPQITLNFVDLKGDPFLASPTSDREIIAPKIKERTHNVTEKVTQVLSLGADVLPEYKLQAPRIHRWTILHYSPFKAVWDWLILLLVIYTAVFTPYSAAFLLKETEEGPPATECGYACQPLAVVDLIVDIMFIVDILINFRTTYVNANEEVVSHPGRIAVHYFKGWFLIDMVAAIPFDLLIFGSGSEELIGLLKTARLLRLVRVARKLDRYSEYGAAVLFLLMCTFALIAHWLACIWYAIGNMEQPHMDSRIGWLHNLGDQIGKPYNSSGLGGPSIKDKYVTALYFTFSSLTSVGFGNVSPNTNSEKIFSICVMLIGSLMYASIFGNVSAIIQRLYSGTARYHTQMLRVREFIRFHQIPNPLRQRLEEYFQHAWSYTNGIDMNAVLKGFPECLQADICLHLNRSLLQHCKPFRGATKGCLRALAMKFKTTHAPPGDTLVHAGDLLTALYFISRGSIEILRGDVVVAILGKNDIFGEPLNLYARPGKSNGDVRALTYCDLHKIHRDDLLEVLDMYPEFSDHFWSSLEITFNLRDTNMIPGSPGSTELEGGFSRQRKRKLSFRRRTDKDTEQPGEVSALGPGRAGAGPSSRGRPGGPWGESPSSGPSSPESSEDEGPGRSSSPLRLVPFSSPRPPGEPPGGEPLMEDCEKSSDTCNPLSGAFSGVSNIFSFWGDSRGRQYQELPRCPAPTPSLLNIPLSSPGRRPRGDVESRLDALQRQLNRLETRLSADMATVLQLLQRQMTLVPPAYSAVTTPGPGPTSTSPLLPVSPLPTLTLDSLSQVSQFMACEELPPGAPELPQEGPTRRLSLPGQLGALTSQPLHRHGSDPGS
# Acetylcholinesterase (Homo sapiens), sequence (P22303 whole entry, looked up): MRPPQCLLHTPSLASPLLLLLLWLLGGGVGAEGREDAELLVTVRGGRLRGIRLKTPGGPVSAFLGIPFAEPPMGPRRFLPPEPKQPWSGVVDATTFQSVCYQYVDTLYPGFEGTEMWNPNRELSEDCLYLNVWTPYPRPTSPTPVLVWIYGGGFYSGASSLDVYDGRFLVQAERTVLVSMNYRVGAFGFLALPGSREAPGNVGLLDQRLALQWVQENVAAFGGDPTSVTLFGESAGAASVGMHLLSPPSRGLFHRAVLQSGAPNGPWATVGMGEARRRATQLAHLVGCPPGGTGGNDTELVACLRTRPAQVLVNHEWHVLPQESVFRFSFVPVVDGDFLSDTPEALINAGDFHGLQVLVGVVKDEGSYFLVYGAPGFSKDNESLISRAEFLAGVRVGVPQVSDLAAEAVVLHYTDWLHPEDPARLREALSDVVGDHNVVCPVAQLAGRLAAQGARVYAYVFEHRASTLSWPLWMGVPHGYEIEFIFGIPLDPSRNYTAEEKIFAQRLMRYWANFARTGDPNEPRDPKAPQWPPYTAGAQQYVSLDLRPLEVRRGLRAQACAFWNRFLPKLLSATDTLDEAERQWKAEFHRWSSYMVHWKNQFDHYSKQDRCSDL
Compound,Potency [1],Potency [2],Potency [3],Potency [4],Potency [5],Potency [6],Potency [7],Potency [8],Potency [9]
NS(=O)(=O)C(F)(F)C(F)(F)C(F)(F)C(F)(F)C(F)(F)C(F)(F)C(F)(F)C(F)(F)F,inactive,inactive,inactive,inactive,0.633 µM (active),inactive,inactive,inactive,
O=C(O)COc1ccc(Cl)cc1,inactive,inactive,inactive,inactive,inactive,,inactive,inactive,inactive
ClC=C(Cl)Cl,inactive,inactive,inactive,inactive,inactive,inactive,inactive,inactive,
C=C(C#N)CCC#N,inactive,inactive,inactive,inactive,inactive,,inactive,inactive,inactive
[O-][Cl+]O,inactive,inactive,inactive,inactive,inactive,inactive,inactive,inactive,inactive
CN(N=O)c1ccc([N+](=O)[O-])cc1,inactive,,inactive,,,6.33 µM (active),inactive,inactive,35.6 µM (active)
ClCc1ccccc1,inactive,inactive,inactive,,inactive,inactive,inactive,inactive,
COc1c(C(C)(C)C)cc([N+](=O)[O-])c(C)c1[N+](=O)[O-],,,inactive,,,1.77 µM (active),,inactive,28.1 µM (active)
O=C(NC(=O)c1c(F)cccc1F)Nc1cc(Cl)c(Oc2ncc(C(F)(F)F)cc2Cl)c(Cl)c1,,inactive,inactive,inactive,,inactive,inactive,inactive,
CCC(COC(=O)c1cc(OC)c(OC)c(OC)c1)(c1ccccc1)N(C)C (stereo not given),inactive,,inactive,0.55 µM (active),15.5 µM (active),inactive,,,
CCCN(CCC)c1c([N+](=O)[O-])cc(S(C)(=O)=O)cc1[N+](=O)[O-],inactive,inactive,inactive,,28.3 µM (active),inactive,inactive,20 µM (active),
CCOP(=S)(Oc1ccc([N+](=O)[O-])cc1)c1ccccc1 (stereo not given),inactive,inactive,,,0.564 µM (active),5.64 µM (active),0.616 µM (active),1.59 µM (active),
CC(C)N(C(=O)COc1nnc(C(F)(F)F)s1)c1ccc(F)cc1,inactive,,inactive,inactive,35.6 µM (active),39.9 µM (active),inactive,inactive,1 µM (active)
CCOP(=S)(OCC)Oc1cc(Cl)c(Br)cc1Cl,,,,inactive,2 µM (active),3.56 µM (active),inactive,2.24 µM (active),
CCCCCC[N+](=O)[O-],,,,,,,inactive,,
Nc1ccc(N=Nc2ccc(-c3ccc(N=Nc4c(S(=O)(=O)O)cc5cc(S(=O)(=O)O)c(N=Nc6ccccc6)c(O)c5c4N)cc3)cc2)c(N)c1,,inactive,inactive,,,,inactive,,inactive
C=CCN1CC[C@]23c4c5ccc(O)c4O[C@H]2C(=O)CC[C@@]3(O)[C@H]1C5,,,,,,,inactive,,
C[C@@H]1CC[C@H]2[C@@H](C)C(=O)O[C@@H]3O[C@@]4(C)CC[C@@H]1[C@]32OO4,,,,,,,inactive,,
COC(=O)C(C)N(C(=O)Cc1ccccc1)c1c(C)cccc1C (stereo not given),inactive,inactive,inactive,,22.4 µM (active),inactive,inactive,inactive,
NCCCNCCCN,,,,,,,inactive,,
